Screening data from PubChem BioAssay.
SARS PLpro yeast: inhibitors of SARS-CoV papain-like protease in yeast | Potency, µM (series often up to 32.9 µM), for inactives: top-dose activity, positive = growth rescue, hits mostly activators | hit rate 0.19% among 330,000 | S. cerevisiae expressing SARS-CoV PLpro, growth rescue | AID 485353; calls by dose curve; note: potency is the fitted concentration of half-maximal effect; 0% is about no effect; nearly all actives have a fitted effect of over 55% in size
CHX counter: counter-screen for Shiga toxin inhibitors: cycloheximide protein synthesis inhibition | cell reporter, cycloheximide protein synthesis inhibition counterscreen | max response, % | hit rate 12% among 300,000 | AID 2314; in the data active = max response mostly above about 13%, no sharp cut-off; inactive = mostly below about 14%; note: read at 38.3 µM for the half of the compounds with a filed dose; 0% is about no effect
Shiga inhibitor: blocks Shiga toxin action in Vero cells; Vero cells, Shiga toxin protein synthesis inhibition reporter; inhibition, % at 38.7 µM; hit rate 9.2% among 290,000; AID 2315; in the data active = inhibition mostly above about 28%, no sharp cut-off; inactive = mostly below about 43%; note: 0% is about no effect
AMA1-RON2 inh: inhibitors of Plasmodium falciparum AMA1-RON2 interaction. Potency, µM (highest dose often 58.2 µM), inactives show at the highest dose activity change, negative = inhibition, hits mostly inhibitors. hit rate 0.2% among 360,000. AID 720542. AlphaScreen AMA1-biotinylated RON2 peptide binding;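 note: potency is the fitted concentration of half-maximal effect; 0% = vehicle wells and -100% = peptide control; nearly all actives have a fitted effect of over 45% in size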
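AMA1 (3D7) with his tag at 25 nM final met compounds first, then biotinylated RON2 peptide at 25 nM; detection used donor plus acceptor beads, 10 µg/mL apiece, read by AlphaScreen after 30 min at room temperature.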
Pf growth 96h: P. falciparum growth inhibition at 96 hours. P. falciparum luciferase reporter growth, 96 h. Potency, µM (top dose mostly 28.7 µM), for the others: at the top dose activity change, negative = inhibition, actives largely listed as inhibitors. hit rate 6.9% among 320,000. AID 504834; note: potency is the fitted concentration of half-maximal effect; % is set by controls: 0 for no effect and ±100 for the full control effect
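P. falciparum expressing integrated firefly luciferase, in erythrocytes at 2% hematocrit, 0.05% parasitemia, incubated with compounds 96 h at 37 C, 5% CO2. Growth inhibition read as loss of luminescence; two-generation exposure targets delayed-death apicoplast inhibitors.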
Pf growth 48h: P. falciparum growth inhibition at 48 hours (one generation) | P. falciparum luciferase growth in erythrocytes, 48 h | Potency, µM (top dose mostly 28.7 µM), for inactives: top-dose activity change, negative = inhibition, usual class: inhibitors | hit rate 5.9% among 310,000; note: potency is the fitted concentration of half-maximal effect; % is set by controls: 0 for no effect and ±100 for the full control effect
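Compounds are pin-transferred into medium, infected erythrocytes (2% hematocrit, 0.1% parasitemia final) are added, and plates sit one parasite generation at 37 C in 5% CO2. Detection reagent is then added and luminescence measured.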
The depositor's hits bear a star; i = inactive; u = inconclusive; x = not tested or not shown; + = active, no number; ! = a repeat was not active; [ ] = another dose, or the depositor's remark. A selection: hits, their analogues and other compounds. The true share with any hit is near 19%. Unless noted, calls come from the whole dose curve; as a rule, active = well fitted curve in the direction sought with a large enough effect; inconclusive = small, poorly fitted or top-dose-only effect, or another doubt; inactive = no such curve, though single readings can be large; an effect the other way counts as inactive or inconclusive.

SMILES	SARS PLpro yeast	CHX counter	Shiga inhibitor	AMA1-RON2 inh	Pf growth 96h	Pf growth 48h
COC(=O)CSc1ncccc1-c1nc2ccccc2[nH]1	-5%	24*	+	4%	u	45%
CCc1ccc(N2C(=O)CN(Cc3ccccc3)C2=S)cc1	-5%	9	25	-15%	25%	u
Cc1ccc2c(c1)C1CN(C)CCC1N2C(=O)c1ccc(Cl)c(S(=O)(=O)N2CCOCC2)c1 (centres undefined)	2%	-1	-9	-3%	u	u
O=C(CCl)NCc1cc(-c2ccc(Cl)cc2)no1	0%	16*	29	-1%	2.9µM*	2.1µM*
COCC(=O)Nc1ccc(S(=O)(=O)N2CCCC2)cc1	1%	2	-1	8%	40%	-32%[0.00184 µM]
O=C(c1ccc(COc2ccc(Cl)cc2Cl)o1)N1CCCC1	-12%	33*	31	-8%	14%	17%
COc1cc(CN2CC(=O)N(c3ccc(C)c(C)c3)C2=S)cc(OC)c1OC	-6%	-2	3	-8%	13%	1µM*
CCOc1ccccc1/C=C/c1onc(C)c1S(=O)(=O)N1CCC(C(=O)N2CCCCCC2)CC1	5%	-2	-7	-12%	u	7.4µM*
c1ccc(CSc2nnc(-c3ccccn3)n2-c2ccccc2)cc1	-3%	1	-7	-8%	x	0%
CCN1CCCC1CN(Cc1cc2cc(C)cc(C)c2[nH]c1=O)C(=O)Nc1ccccc1OC (centres undefined)	2%	0	-1	-7%	34%	9.3µM*
Cc1onc(-c2ccccc2)c1-c1ccc(S(N)(=O)=O)cc1	4%	38*	69*	-2%	u	u
CC(=O)Nc1ccc(N2C(=O)CSC2c2cccc([N+](=O)[O-])c2)cc1 (centres undefined)	-4%	6	-15	-7%	45%	7%
CC1(C(=O)Nc2cccc(Oc3ccccc3)c2)Cc2c(-c3ccc4c(c3)OCO4)ccnc2O1 (centres undefined)	x	x	x	-15%	x	x
COc1ccccc1-c1cc(C(F)(F)F)nc(S(=O)(=O)CCCC(=O)Nc2cc(C)on2)n1	3%	-4	-7	7%	1.9µM*	-9%
O=C(Nc1ccn(C2CCC(CO)O2)c(=O)n1)c1ccccc1 (centres undefined)	x	x	x	-12%	x	x
O=C1CC(C(=O)N2CCN(Cc3ccccc3)CC2)CN1Cc1ccccc1 (centres undefined)	-6%	x	x	0%	7%	u
O=C(Cc1ccccc1)N1CCN(Cc2ccccc2Cl)CC1	0%	-2	-5	6%	4.1µM*	9%[0.00184 µM]
COc1ccc(S(=O)(=O)N2CCN(C(=O)c3cc(C)nc4ccccc34)CC2)cc1OC	-1%	x	x	-3%	x	x
COc1ccc(N2CCN(C(=O)COC(=O)[C@@H](NC(=O)c3c(F)cccc3F)C(C)C)CC2)cc1	x	x	x	-1%	x	x
CCOC(=O)CN1C(=O)/C(=C/c2ccccc2Br)Oc2ccccc21	1%	-3	12	12%	2.1µM*	14%
COc1ccc(Cl)cc1NC(=O)C/C(C)=N/NC(=O)c1ccccc1Cl	-1%	12	x	71%	13µM*	-9%
CCOC(=O)N1CCC(=NNc2ccc(S(N)(=O)=O)cc2[N+](=O)[O-])CC1	-1%	0	-6	-3%	23%[5.75 µM]	6%[5.75 µM]
COc1ccccc1N(C)S(=O)(=O)c1ccc(Cl)c(C(=O)Nc2ccccc2N2CCOCC2)c1	x	x	x	-29%	x	x
CCC(=O)c1ccc2c(c1)OCCO2	0%	13*	33	-9%	16%	19%
CCOc1ccc(NC(=O)c2cc(S(=O)(=O)N3CCCCC3)c[nH]2)cc1	6%	1	-7	-8%	21%	-28%
SMILES	SARS PLpro yeast	CHX counter	Shiga inhibitor	AMA1-RON2 inh	Pf growth 96h	Pf growth 48h
Cc1ccc(OCCC(=O)OCC(=O)NC2CCS(=O)(=O)C2)cc1 (centres undefined)	1%	x	x	-1%	13%	1%
O=C(NC1CCCCCC1)c1ccc(CS(=O)(=O)Cc2ccc(F)cc2)o1	-2%	22*	40*	0%	u	45%
CN(C)N=Nc1nc2c(c(=O)n(C)c(=O)n2C)n1C	0%	2	11	4%	1%	35%
O=C1c2ccccc2C(Nc2ccc(F)c(Cl)c2)N1Cc1ccco1 (centres undefined)	-27%	0	-12	0%	-28%	u
Cc1ccc(S(=O)(=O)N(C)C)cc1NC(=O)c1c(-c2c(F)cccc2Cl)noc1C	1%	1	-2	-2%	u	12µM*
CC[N+](C)(CC)CCCOC(=O)C(O)(c1ccccc1)C1CCCCC1 (centres undefined)	0%	-3	-2	10%	-10%	4.1µM*
CC1CCN(c2nc3ccc(C(=O)N4CCN(Cc5ccc6c(c5)OCO6)CC4)cc3s2)CC1	8%	136*	+	5%	4.1µM*	x
O=[N+]([O-])c1cc(C2Nc3cccc4cccc(c34)N2)ccc1Cl	-1%	9	2	-25%	-12%	2.9µM*
COc1cccc2c1SCc1ccccc1C2CC(N)=O (centres undefined)	x	x	x	0%	x	x
O=C(c1cc(COc2c(F)cccc2F)on1)N1CCc2ccccc2C1	10%	10	52*	5%	u	8%
COc1ccc(C(=O)NCCc2c[nH]c3ccccc23)cc1OC	-14%	-3	2	1%	u	-15%
CC1(C)N(O)C2CCCCC2N1O (centres undefined)	-8%	13	17	26%	u	0.037µM*
NNC(=O)c1csc(-c2ncc(C(F)(F)F)cc2Cl)n1	-2%	-1	13	75%	34%	1%
CC1(C)N([O-])C(c2cccs2)=C[N+]1=O	6%	-2	14	-4%	10µM*	2%
CCc1ccc(-n2c(SCC(=O)N3Cc4ccccc4CC3C(=O)O)nnc2-c2ccncc2)cc1 (centres undefined)	-1%	3	-4	-3%	u	-10%
CCOc1ccccc1NC(=O)CC1Nc2ccccc2NC1=O (centres undefined)	22%	5	13	-8%	3.3µM*	2.3µM*
COc1ccc(Cl)cc1C(=O)Nc1ccccc1N1CCN(C(=O)C(C)C)CC1	-1%	-8	-19	16%	5.2µM*	5.9µM*
COCCCN1C(=O)C(CC(=O)NCCN2CCOCC2)CC(C(=O)N2CCCCCC2)=C1C (centres undefined)	x	x	x	0%	x	x
COc1ccc(-c2cc(=O)oc3cc(OCC(=O)N(C)C)ccc23)cc1	-1%	-4	-10	-2%	10µM*	u
Cc1ncc(CO)c2c1Oc1nc(-c3ccccc3)nc(SCC(=O)Nc3cccc(O)c3)c1C2	1%	1	5	-2%	-3%	9.3µM*
COc1ccc2c(c1OC)C(=O)N(c1ccccc1)C2=O	0%	39*	47*	13%	-23%	-3%
CN1C2CCC1CC(OC(c1ccccc1)c1ccccc1N)C2 (centres undefined)	x	x	x	-5%	x	x
O=C(OCc1ccccc1F)c1cnc(Cl)c(Cl)c1	1%	1	-7	26%	7%	3%
CC1(C)Cc2c(sc3nc(-c4ccccc4)n(N)c(=O)c23)CO1	0%	11	46	45%	u	52%
CCN1CCN(Cc2ccc(C(=O)Nc3ccc(C)c(NCc4cnc(NC(=O)OC)cn4)c3)cc2C(F)(F)F)CC1	-6%	-4	1	-19%	0.37µM*	u
